Cruzain Triton = cruzain (T. cruzi) inhibition with detergent; purified cruzain, Z-FR-AMC fluorescence, 0.01% Triton; Potency, µM, for the others: max response, negative = inhibition, actives largely listed as inhibitors; 200,000 compounds, 0.43% hits; P25779; AID 1478;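 note: plate controls were neutral wells for no effect and buffer without enzyme for full effect; nearly all actives have a fitted effect of over 40% in size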
Target sequence (P25779 123-467 limits assumed): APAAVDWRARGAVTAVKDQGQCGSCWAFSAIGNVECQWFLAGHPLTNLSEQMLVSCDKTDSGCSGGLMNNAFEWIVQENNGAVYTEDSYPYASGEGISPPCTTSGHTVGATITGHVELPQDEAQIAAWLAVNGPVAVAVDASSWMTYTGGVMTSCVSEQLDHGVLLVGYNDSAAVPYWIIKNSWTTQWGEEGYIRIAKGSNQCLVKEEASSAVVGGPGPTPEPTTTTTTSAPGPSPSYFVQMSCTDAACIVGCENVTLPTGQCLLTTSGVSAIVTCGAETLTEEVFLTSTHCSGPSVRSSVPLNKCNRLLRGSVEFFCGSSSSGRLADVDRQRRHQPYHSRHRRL
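Cruzain (1.5 nM) preincubated 15 min at RT with compound in 100 mM sodium acetate pH 5.5, 5 mM DTT, 0.01% Triton X-100. Reaction started with 2 uM Z-FR-AMC; AMC fluorescence (ex 360/em 450 nm) change over 60 s gave rate.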
Cruzain inh noDet = inhibitors of Trypanosoma cruzi cruzain without detergent; 200,000 compounds, 2.3% hits; Potency, µM, for the others: max response, negative = inhibition, usual class: inhibitors; P25779; AID 1476; purified cruzain, Z-FR-AMC fluorescence, no detergent;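 note: plate controls were enzyme without inhibitor for no effect and buffer without enzyme for full effect; nearly all actives have a fitted effect of over 40% in size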
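Detergent-free condition (0.00005% Triton X-100) in acetate buffer pH 5.5 with DTT. 1.5 nM enzyme and compound were pre-mixed 15 min, then 2 uM Z-FR-AMC substrate added; reaction progress from fluorescence change between first and third reads (60 s).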
* = called active by the depositor. A selection: hits, their analogues and other compounds. The true share with any hit is near 2.4%. Calls come from the whole dose curve; as a rule, active = well fitted curve in the direction sought with a large enough effect; inconclusive = small, poorly fitted or top-dose-only effect, or another doubt; inactive = no such curve, though single readings can be large; an effect the other way counts as inactive or inconclusive. Potency is the fitted concentration of half-maximal effect.

For COc1ccc([N+](=O)[O-])cc1NC(=O)CC(c1ccccc1)c1ccccc1 the results were Cruzain Triton -3% and Cruzain inh noDet 25µM*.
For CC(C)(C)C(=O)NCCCc1nc2ccccc2n1CCCOc1ccc(Cl)cc1 the results were Cruzain Triton -5% and Cruzain inh noDet inconclusive.
CCN(CC)CCCNC(=O)Cn1nc(N2CCN(c3ccccc3OC)CC2)ccc1=O was read as Cruzain Triton 1% and Cruzain inh noDet -10%.
COC(=O)c1ccc(C(NC(=O)OCc2ccccc2)/C(F)=C/[C@@H](C)C(=O)NCc2ccc(-c3ccccc3)cc2)cc1 (stereo not given in full) was read as Cruzain Triton 2% and Cruzain inh noDet 10µM*.
Cc1cc(C)c(NC(=O)C(C)OC(=O)c2cc(Br)c(Br)s2)c(C)c1 (stereo not given) was read as Cruzain Triton -1% and Cruzain inh noDet 25µM*.
Screening COc1ccc(NC(=O)Cn2c(=O)n(Cc3nc(C)no3)c(=O)c3cc4c(cc32)OCO4)cc1OC returned Cruzain Triton -6% and Cruzain inh noDet inconclusive.
CCn1c(CC(=O)Nc2ccc(C)c(Cl)c2)nnc1SCC(=O)Nc1nc(C)cs1 was read as Cruzain Triton 9% and Cruzain inh noDet inconclusive.
Nc1nc(NCc2ccccc2)nc(Nc2cccc(F)c2)c1[N+](=O)[O-] was read as Cruzain Triton 6% and Cruzain inh noDet 32µM*.
CCSc1nnc(NC(=O)CSc2nc3c(c(=O)n2-c2ccccc2OC)SCC3)s1 was read as Cruzain Triton 28µM* and Cruzain inh noDet -28%.
CCOc1ccc(S(=O)(=O)N2CCc3ccccc3C2)cc1 was read as Cruzain Triton 0% and Cruzain inh noDet -15%.
Screening COc1ccc(CNS(=O)(=O)c2ccc(C(=O)N(C)C)s2)cc1 returned Cruzain Triton 0% and Cruzain inh noDet 4%.
For O=c1cc(-c2ccccc2)c2ccc(O)c(CN3CCCCC3)c2o1 the results were Cruzain Triton -15% and Cruzain inh noDet inconclusive.
CCOC(=O)c1oc2ccc(S(=O)(=O)n3nc(-c4ccc(Br)cc4)cc3N)cc2c1C was read as Cruzain Triton 1% and Cruzain inh noDet -5%.
For COc1cc(/C=C2/C(=N)N3C=CSC3=NC2=O)ccc1OCCCOc1c(C)cccc1C the results were Cruzain Triton -1% and Cruzain inh noDet -8%.
`CCOC(=O)c1sc(-c2ccccc2)cc1NC(=O)Nc1ccc([N+](=O)[O-])cc1` gave Cruzain Triton -3% and Cruzain inh noDet 10µM*.
For Cc1cc2cc(CNC(=O)c3ccc4c(c3)OCO4)ccc2n1C the results were Cruzain Triton -2% and Cruzain inh noDet 20µM*.
Cc1cccc(CSc2nc3c([nH]c4ccccc43)c(=O)n2C)c1 was read as Cruzain Triton 0% and Cruzain inh noDet -15%.
Screening Cc1ccc2c(c1)c1c(c(=O)n(-c3ccccc3C)c(=O)n1CC(=O)NCCC1=CCCCC1)n2C returned Cruzain Triton -2% and Cruzain inh noDet -2%.
Screening Cc1nnc(N2CCC(C(=O)NCCc3ccccc3Cl)CC2)c2nn(-c3ccccc3)c(C)c12 returned Cruzain Triton -4% and Cruzain inh noDet 8%.
Screening CC(=O)c1cccc(NC(=O)c2ccc3c(c2)N(Cc2ccc(C)cc2)CCS3)c1 returned Cruzain Triton -13% and Cruzain inh noDet 13µM*.
`Cc1ccc(-c2noc(-c3cccnc3NCc3ccc(Cl)cc3)n2)cc1` gave Cruzain Triton -1% and Cruzain inh noDet -3%.
For COC(=O)c1cc(NC(=O)CN(c2ccccc2)S(=O)(=O)N(C)C)ccc1Cl the results were Cruzain Triton -8% and Cruzain inh noDet -3%.
`CCOC(=O)c1[nH]c2ccccc2c1NC(=O)c1cc(OCC)c(OCC)c(OCC)c1` gave Cruzain Triton 2% and Cruzain inh noDet 6%.
For O=S(=O)(c1ccc(Cl)cc1)c1nc(-c2ccccc2F)oc1NCc1ccccc1 the results were Cruzain Triton -2% and Cruzain inh noDet -10%.
COc1ccc(CCNC(=O)CCCCn2c(=O)c3ccccc3n(Cc3ccc(F)cc3Cl)c2=O)cc1OC was read as Cruzain Triton -1% and Cruzain inh noDet -6%.
CCOC(=O)c1csc(NC(=O)c2ccc(S(=O)(=O)N(C)C)cc2)n1 was read as Cruzain Triton 4% and Cruzain inh noDet 4%.
Cc1ccc(CN2CCN(C3CCN(C(=O)OC(C)(C)C)CC3)C(=O)C2=O)cc1 was read as Cruzain Triton 0% and Cruzain inh noDet 15%.
`Cc1ccc(NC(=O)c2ccc(Nc3c([N+](=O)[O-])cc([N+](=O)[O-])cc3[N+](=O)[O-])cc2)cc1` gave Cruzain Triton -8% and Cruzain inh noDet inconclusive.
`Cc1ccn2cc(CCNS(=O)(=O)c3ccc4c(c3)OCCO4)nc2c1` gave Cruzain Triton 3% and Cruzain inh noDet -1%.
Screening O=C(NC1CCN(C(=O)N2c3ccccc3Sc3ccccc32)CC1)c1ccccc1F returned Cruzain Triton -6% and Cruzain inh noDet 20µM*.
`O=C(CSCc1ccc(F)cc1)N1CCc2c([nH]c3ccccc23)C1c1ccc(F)cc1` (stereo not given) gave Cruzain Triton 4% and Cruzain inh noDet inconclusive.
Cc1ccc(C)c(Nc2nc3c(S(=O)(=O)c4ccc(C(C)C)cc4)nnn3c3ccsc23)c1 was read as Cruzain Triton -6% and Cruzain inh noDet -28%.
Screening O=C(Nc1ccc2nc(-c3ccccc3)[nH]c2c1)c1cccs1 returned Cruzain Triton -10% and Cruzain inh noDet -9%.
`COC(=O)C1=C(C)N=c2s/c(=C/c3ccoc3)c(=O)n2C1c1ccccc1` (stereo not given) gave Cruzain Triton -9% and Cruzain inh noDet -7%.
Screening Nc1c(C(=O)Nc2ccccc2Cl)c2ccccn2c1C(=O)c1ccc(Cl)cc1 returned Cruzain Triton -1% and Cruzain inh noDet -9%.
Screening COc1ccc(N2C(=O)CSC23C(=O)N(Cc2ccccc2F)c2ccccc23)cc1Cl (stereo not given) returned Cruzain Triton -8% and Cruzain inh noDet inconclusive.
For COc1ccc(C2c3c(ccc4ccccc34)Oc3ncn4nc(-c5ccco5)nc4c32)cc1 (stereo not given) the results were Cruzain Triton 2% and Cruzain inh noDet inconclusive.
`COc1ccc(-c2nn(-c3ccccc3)cc2/C=C/C(=O)OCC(=O)Nc2ccc(C#N)cc2)cc1` gave Cruzain Triton -13% and Cruzain inh noDet inconclusive.
`Cc1ccc(CN2CCSc3ccc(C(=O)Nc4ccc(Cl)cc4)cc32)cc1` gave Cruzain Triton -5% and Cruzain inh noDet 7.9µM*.
`COc1ccccc1NC(=O)c1c(Nc2ccccc2C)sc(C(=O)Nc2cccc(Cl)c2)c1N` gave Cruzain Triton 2% and Cruzain inh noDet 3.2µM*.
`Cc1cc(-c2csc(NC(=O)c3cccc(S(=O)(=O)N(C)C)c3)n2)c(C)n1-c1ccccc1` gave Cruzain Triton -5% and Cruzain inh noDet 7.9µM*.
`COc1ccccc1-c1nnc(NC(=O)C(C)SC2=NCCS2)s1` (stereo not given) gave Cruzain Triton -5% and Cruzain inh noDet 16µM*.
For CCOC(=O)c1c(-c2ccc(C)cc2)csc1NC(=O)c1cc(-c2ccc(Cl)cc2)on1 the results were Cruzain Triton 0% and Cruzain inh noDet 0%.
